Test results reported in the supplement of paper PMC6555819.

test system: VDR:RXRa (NR concentration 270 nM, RXRa partner concentration 90 nM); experiment: PBM binding z-score (relative to random genomic background probes); higher = stronger binding; sequences stand for … in GC…GCGATTGACAGCGTAGAATGAAGG
Description: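 Protein-binding microarray (Agilent 4x180K custom design, double-stranded 60-nt probes: 5' GC cap, 34-nt variable region, 24-nt constant primer region; full probe sequence given). Purified or IVT nuclear receptor:RXRα heterodimers (3:1 NR:RXRα, mostly 270:90 nM) or homodimers were incubated for 1 h in PBS with 2% milk and no ligand, then detected with Alexa488 antibodies. Fluorescence from o1-orientation probes (~5 replicates averaged) was converted to z-scores against 500 random hg19 background probes. Variable regions are seed direct-repeat (DR0–DR5) sites, all their single-nucleotide variants and half-site ablations.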

Row | Sequence | PBM binding z-score
1 | TTACCAAGGTGAAGTTCGTTGATCCCTCTGTAGA | 1.49
2 | GCATATAGGTAATACAAGGTGAAAGACCGATTGT | 0.319
3 | CAAACTAGGTCAAGAGGTCCAAGTCCGCTTCCCG | 4.71
4 | AGAATGAGGTTATTAAGACCAGGGAATTGCGGTC | 1.69
5 | TCTTTTAGTTGAAGGGCAACCGACGAGTCCGTTT | 0.995
6 | TTGAGTAGGTTAGGGGCATTCAGAATGGCGTCGA | 0.889
7 | CAAACTAGGTCAAGGTTAAAGTCGGTTTGTGCCA | 3.2
8 | CGAACTAGGCCATCCAGGACAGTGAATACATTGA | 0.0871
9 | CAAACTAGGTCTCCGGAAGGTCAAAGTCCGCATG | 3.06
10 | CGTCCAAGTTCAAAGGTCAGTGAAGAGATGACGG | 6.37
11 | CGAACGAGGTCAAGGACAGTGAATCTCCGCACGC | 5.09
12 | CGTCCAAGGTCATTGCTAGGTCAGTGAAAGCATT | 5.53
13 | TTACCAAGGTGAAAGGTCTTTGATGCACGCCTTG | 0.479
14 | ATATGTAGGTTAGCTGGGGTCATTAAGACTAGGC | 5.83
15 | GCGACTGGGGCATCAGCAGGTTACAATAACTTAA | -0.29
16 | TCGAGTAGCTTAGGGGCATTCAGAATGGCGTCGA | -0.202
17 | CCTTACGGGTCACTCCAAGTTATAGCATCGGAGT | 2.82
18 | ATCTCTAGGGAACAAGTTCAGTGAAAGAGAGGAC | 1.48
19 | ACTCGGAGGACAAAGGTCGGAGCTACGCCAGTGA | 0.947
20 | GCTTACGGGTCAAAGGTTTTAGCATGAATAGAAT | 4.08

Row | Sequence | PBM binding z-score
21 | CAAACTAGGTCAAGAGGTCAAAGTGCGCTTCCCG | 6.26
22 | CCAACTGGGGCAAAGGTTACCATACTCAGTACGA | 1.7
23 | GTACCAAGGTGAATAGGTCGTAGATGAGTAGGCG | 0.667
24 | ATCTCTAGGTAAAGATAGGTCAGTGAATGCAAAT | 1.13
25 | CCGGCTGGGGCAGAAAGGTTACCATACCATCCGG | 0.63
26 | CCAGACAGATGAAAGGTAACTCAGTCTGGTACGC | 0.208
27 | CCGACTGGGGCAGAAAGGTCACCATACCATCCGG | 4.43
28 | TCTATAAGTTGATTAGGGCAACCGAAACAGCGGA | 0.463
29 | TGAATGAGGTTACAAGATCAGGGAACGTTGCAAA | 0.984
30 | AGAATGAGGTTAGTAAGATCAGGGAATTGCGGTC | 0.837
31 | GCGACTCGGGCATCAGCAGGTTACCATAACTTAA | -0.42
32 | GCTATTAGTTGAATGGGCAACCGAATGATTCTCG | -0.287
33 | CCTACTGGGCCAGTCAGAGGTCATTGATCATATG | 3.67
34 | TCTTGTAGATCAATAGAGGTTAAGACAGTGCGCT | 1.7
35 | TCTATTAGTTGAAGGGCAACCCACGAGTCCGTTT | 1.1
36 | GTACCAAGGTGAATAGCTCGTTGATGAGTAGGCG | -0.223
37 | CAAACTATGTCAAAGGTCAAAGTCGAGCCAACCA | 5.41
38 | ACAGACAGCTGAGTGAAGGTAACTCAGCTGGACG | -0.322
39 | TAGCCTAAGTCAGATCGGGCCAGTATACGCTATA | -0.662
40 | CCAGCCAGGTGAGAAGGTAACTCAGCCTCGATTA | -0.314
